Test results published in PMC4336329 (PLoS ONE, 2015).
About 14,000 (4.5%) of roughly 310,000 compounds showed an effect of 50% or more. Effects have a minus sign here. Many of the other results were omitted from the sample, so strong results are more common in it than they were.

target: human ether-à-go-go-related gene (hERG) potassium channel (human, UniProt Q12809); assay: primary screen, population patch clamp on CHO cells stably expressing hERG; higher = less effect of the substance
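Note: peak tail current of the secondary pulse compared with the same well before compound.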

Sequence of human ether-à-go-go-related gene (hERG) potassium channel (Q12809 whole entry, looked up): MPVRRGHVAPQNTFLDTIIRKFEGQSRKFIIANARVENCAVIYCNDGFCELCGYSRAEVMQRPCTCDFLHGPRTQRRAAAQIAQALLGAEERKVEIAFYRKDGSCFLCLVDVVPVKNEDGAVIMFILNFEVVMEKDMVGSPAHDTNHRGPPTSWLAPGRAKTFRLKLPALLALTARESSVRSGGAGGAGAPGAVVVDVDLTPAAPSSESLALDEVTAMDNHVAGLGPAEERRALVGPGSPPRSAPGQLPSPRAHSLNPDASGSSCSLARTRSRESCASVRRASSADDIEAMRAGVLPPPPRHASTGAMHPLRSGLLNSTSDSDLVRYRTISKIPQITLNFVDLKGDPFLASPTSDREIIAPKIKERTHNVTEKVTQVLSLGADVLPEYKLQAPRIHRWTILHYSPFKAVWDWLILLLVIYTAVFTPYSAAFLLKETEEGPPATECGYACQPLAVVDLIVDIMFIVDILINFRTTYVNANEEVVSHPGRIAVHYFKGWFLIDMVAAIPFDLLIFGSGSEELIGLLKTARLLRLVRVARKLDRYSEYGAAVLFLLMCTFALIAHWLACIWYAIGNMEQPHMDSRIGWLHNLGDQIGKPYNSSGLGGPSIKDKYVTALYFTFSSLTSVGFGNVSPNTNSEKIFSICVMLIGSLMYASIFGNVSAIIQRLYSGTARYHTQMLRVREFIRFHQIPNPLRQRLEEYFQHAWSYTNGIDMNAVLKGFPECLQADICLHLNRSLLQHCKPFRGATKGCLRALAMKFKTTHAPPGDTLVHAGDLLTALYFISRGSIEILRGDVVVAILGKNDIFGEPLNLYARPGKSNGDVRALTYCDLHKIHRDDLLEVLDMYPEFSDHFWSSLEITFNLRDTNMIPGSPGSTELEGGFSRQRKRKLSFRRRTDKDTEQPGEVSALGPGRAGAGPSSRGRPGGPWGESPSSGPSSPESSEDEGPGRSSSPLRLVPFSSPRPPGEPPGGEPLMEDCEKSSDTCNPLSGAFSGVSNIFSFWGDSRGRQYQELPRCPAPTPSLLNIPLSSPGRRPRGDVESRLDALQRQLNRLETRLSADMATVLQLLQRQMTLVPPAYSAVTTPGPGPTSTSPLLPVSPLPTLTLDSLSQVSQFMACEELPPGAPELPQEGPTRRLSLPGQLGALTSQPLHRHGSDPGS

| SMILES | hERG current change (%, negative = inhibition) at 10uM |
| --- | --- |
| CCOC(=O)/C=c1\s/c(=C(\C#N)C(=O)NC)n(-c2ccccc2)c1=O | 10.6% |
| COc1cc(CN2CCN(Cc3ccc(C)cc3)C(CCO)C2)ccc1O (stereo not drawn) | -19.6% |
| C=CCN=C(C)C1=C(O)CCC1=O | 16.5% |
| CC(=O)c1cccc(S(=O)(=O)N(C)C2CCN(C)CC2)c1.Cl | -2.43% |
| CC1(C)Cc2nc3oc4c(SCC(N)=O)ncnc4c3cc2CO1 | 4.95% |
| O=C(NCc1ccccc1)C1=C[C@H](C2CCCCC2)C[C@H](OCCCCO)O1 | -3.07% |
| COc1ccc(CNCCC(c2ccccc2)c2ccc3c(c2)OCO3)cc1.Cl (stereo not drawn) | -75% |
| CN(C)c1ccc(Sc2nnc(NC(=O)Nc3ccc(Cl)cc3Cl)s2)cc1 | 12.2% |
| CN(C)C=O.O=C(NCCc1ccccc1)c1oc2ccccc2c1COc1ccccc1 | 12.4% |
| Cc1ccc(OCC(O)CN2CCC(Cc3ccccc3)CC2)c(C)c1.Cl (stereo not drawn) | -75.2% |
| Cc1oc2cc(O)cc(O)c2c(=O)c1-c1ccc2c(c1)OCCCO2 | 3.88% |
| COc1cccc(N2CCN(S(=O)(=O)c3ccc(-n4cnnn4)cc3)CC2)c1 | 16.6% |
| CCc1ccc(C(=O)/C=C/NCc2ccc(F)cc2)cc1 | -4.74% |
| O=c1[nH]c(=O)n(Cc2ccc(F)cc2)c(O)c1C=NCC1CCCO1 (stereo not drawn) | -13% |
| CC1CCN(CC(O)COC2CC(C)CCC2C(C)C)CC1.Cl (stereo not drawn) | -70.4% |
| O=C(c1ccncc1)N(Cc1ccco1)Cc1cc2ccccc2[nH]c1=O | -43.5% |
| Cn1c(CS(=O)Cc2c(Cl)cccc2Cl)nnc1SCc1ccc(Cl)cc1 (stereo not drawn) | -56.2% |
| O=C(NCCN1CCOCC1)c1c(O)nc2ccccn2c1=O | 10.9% |

| SMILES | hERG current change (%, negative = inhibition) at 10uM |
| --- | --- |
| Nc1nc(Cl)cc(Oc2ccc(Cl)cc2)n1 | 9.29% |
| O=C(Nc1cccc(Cl)c1)OCc1cncs1 | -2.42% |
| O=C(CCC(=O)c1ccc(Cl)s1)Nc1ncccc1O | -28.2% |
| CCN(CC)C(=N)/C(C#N)=N/Nc1ccc(C)cc1 | -56.6% |
| CC(N)Cc1ccccc1Sc1ccc(O)cc1.O=C(O)C(=O)O (stereo not drawn) | -35.5% |
| CCCCCn1c(CCNC(=O)CCC)nc2ccccc21 | -57.2% |
| COc1ccc(S(=O)(=O)NC(C)C(=O)NCc2ccncc2)cc1OC (stereo not drawn) | 15.7% |
| CCC(c1nnnn1Cc1ccccc1)N1CCN(c2ccccc2)CC1 (stereo not drawn) | -8.7% |
| CCN(CC)S(=O)(=O)c1ccc(N2CCCC2)c(C(=O)OCC(=O)N2CCCC2)c1 | -3.73% |
| CCOc1ccc2nc(NC(=O)c3cnccn3)sc2c1 | 2.76% |
| CCOc1ccccc1NC(=O)CSc1ccc2nnc(-c3cccnc3)n2n1 | -61.9% |
| OC1(c2ccc(Cl)cc2)CCN(Cc2cn[nH]c2-c2ccccc2)CC1 | -77.7% |
| CCOC(=O)N1CCN(C(=O)C2CCN(C(=O)c3cc4sccc4n3CC)CC2)CC1 | -28.8% |
| O=C(Nc1ccc(F)cc1)NC1CCN(Cc2ccccc2)CC1 | -36.7% |
| COc1ccc(-c2cc(C(=O)Nc3c(C)n(C)n(-c4ccccc4)c3=O)no2)cc1 | 6.42% |
| Cl.O=C(c1ccco1)N1CCN(Cc2nnnn2CC2CCCO2)CC1 (stereo not drawn) | -3.16% |
| COCCNCC1C(Oc2ccc(Cl)cc2)C(=O)N1c1ccccc1C.Cl (stereo not drawn) | -8.44% |
| O=C1c2cccnc2C(Nc2ccc(S(=O)(=O)N3CCCCCC3)cc2)N1Cc1ccccc1 (stereo not drawn) | -9.79% |
